From PubChem BioAssay AID1159580 (chemical genetic matrix, 2015)
Among all 5,500 compounds or so, about 2,000 (36%) were called active. Another 18% or so got no clear call; they are omitted. Cut-off read from the data, not from the text of the source: active = normalized growth mostly below about 0.91 (no sharp cut-off); inconclusive = no clear call, values can overlap the other calls; inactive = mostly above about 0.92. This is one part of the list.

Assay: chemical genetic growth profiling, strain panel (AID 1159580);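 note: tested at 20 µM; growth read once vehicle control cultures reached saturation at 30 °C; 1 = growth at the plate median or of vehicle wells; lower values mean less growth of the strain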
Details: S. cerevisiae deletion strains, growth OD

Measured: normalized growth

O=S(=O)(Nc1csc(C(F)(F)F)c1-c1ccccc1)c1cc(Br)c(Br)s1
inactive: locus YAR019C, strain CDC15, stronger effect = lower value 0.957 | locus YBL105C, strain PKC1, stronger effect = lower value 0.952 | locus YBR135W, strain CKS1, stronger effect = lower value 0.96 | locus YBR136W, strain MEC1, stronger effect = lower value 0.93 | locus YBR160W, strain CDC28, stronger effect = lower value 0.961 | locus YDL017W, strain CDC7, stronger effect = lower value 0.955 | locus YDL028C, strain MPS1, stronger effect = lower value 0.935 | locus YDL101C, strain DUN1, stronger effect = lower value 0.968 | locus YDL108W, strain KIN28, stronger effect = lower value 0.939 | locus YDL132W, strain cdc53, stronger effect = lower value 0.971 | locus YDL214C, strain PRR2, stronger effect = lower value 0.927 | locus YDR052C, strain DBF4, stronger effect = lower value 0.961 | locus YDR054C, strain cdc34, stronger effect = lower value 0.96 | locus YDR226W, strain ADK1, stronger effect = lower value 0.953 | locus YDR477W, strain SNF1, stronger effect = lower value 0.91 | locus YER123W, strain YCK3, stronger effect = lower value 0.899 | locus YER133W, strain GLC7, stronger effect = lower value 0.959 | locus YFL009W, strain cdc4, stronger effect = lower value 0.968 | locus YFL029C, strain CAK1, stronger effect = lower value 0.949 | locus YFR003C, strain YPI1, stronger effect = lower value 0.961 | locus YFR019W, strain FAB1, stronger effect = lower value 0.852 | locus YFR028C, strain CDC14, stronger effect = lower value 0.974 | locus YGR040W, strain KSS1, stronger effect = lower value 0.912 | locus YGR052W, strain FMP48, stronger effect = lower value 0.873 | locus YGR092W, strain DBF2, stronger effect = lower value 0.804 | locus YHR079C, strain IRE1, stronger effect = lower value 0.814 | locus YHR082C, strain KSP1, stronger effect = lower value 0.654 | locus YHR205W, strain SCH9, stronger effect = lower value 0.887 | locus YIL147C, strain SLN1, stronger effect = lower value 0.951 | locus YJL095W, strain BCK1, stronger effect = lower value 0.911 | locus YJL128C, strain PBS2, stronger effect = lower value 0.956 | locus YJL157C, strain FAR1, stronger effect = lower value 0.948 | locus YJR016C, strain ILV3, stronger effect = lower value 0.962 | locus YJR066W, strain TOR1 (second series), stronger effect = lower value 0.962 | locus YJR066W, strain TOR1, stronger effect = lower value 0.861 | locus YKL048C, strain ELM1, stronger effect = lower value 0.894 | locus YKL067W, strain YNK1, stronger effect = lower value 0.943 | locus YKL101W, strain HSL1, stronger effect = lower value 0.79 | locus YKL193C, strain SDS22, stronger effect = lower value 0.964 | locus YKL203C, strain TOR2, stronger effect = lower value 0.964 | locus YLR133W, strain CKI1, stronger effect = lower value 0.871 | locus YLR403W, strain SFP1, stronger effect = lower value 0.906 | locus YML070W, strain DAK1, stronger effect = lower value 0.897 | locus YMR001C, strain CDC5, stronger effect = lower value 0.957 | locus YMR205C, strain PFK2 (second series), stronger effect = lower value 0.907 | locus YMR277W, strain FCP1, stronger effect = lower value 0.968 | locus YNL006W, strain LST8, stronger effect = lower value 0.973 | locus YNL020C, strain ARK1, stronger effect = lower value 0.837 | locus YNL161W, strain CBK1, stronger effect = lower value 0.957 | locus YNL183C, strain NPR1, stronger effect = lower value 0.814 | locus YNL207W, strain RIO2, stronger effect = lower value 0.959 | locus YNL222W, strain SSU72, stronger effect = lower value 0.955 | locus YNL307C, strain MCK1 (second series), stronger effect = lower value 0.81 | locus YOL078W, strain AVO1, stronger effect = lower value 0.964 | locus YOL136C, strain PFK27, stronger effect = lower value 0.878 | locus YOR061W, strain CKA2, stronger effect = lower value 0.696 | locus YOR119C, strain RIO1, stronger effect = lower value 0.948 | locus YOR231W, strain MKK1, stronger effect = lower value 0.879 | locus YOR329C, strain SCD5, stronger effect = lower value 0.954 | locus YPL031C, strain PHO85, stronger effect = lower value 0.844 | locus YPL153C, strain RAD53, stronger effect = lower value 0.88 | locus YPL204W, strain HRR25, stronger effect = lower value 0.89 | locus YPL209C, strain IPL1, stronger effect = lower value 0.96 | locus YPR025C, strain CCL1, stronger effect = lower value 0.958 | locus YPR106W, strain ISR1, stronger effect = lower value 0.961 | locus YPR111W, strain DBF20, stronger effect = lower value 0.943 | strain NNK1, stronger effect = lower value 0.966 | strain TSCII, stronger effect = lower value 0.963
active: locus YHR030C, strain SLT2, stronger effect = lower value 0.305 | locus YLR113W, strain HOG1, stronger effect = lower value 0.8 | locus YPL256C, strain CLN2, stronger effect = lower value 0.712
